Data as given in PubChem BioAssay (NCI).
Compounds without any hit were thinned out: in the full panel of roughly 83,000, 20% have a hit.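 Percent growth is the endpoint: 0 to 100 indicates growth inhibition (40 means 60% inhibition), 0 means no net growth, and negative values indicate cell death.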 A number with no mark means an inactive call. The source made the active and inactive calls. The calls were made as follows: active = growth percent below 10; inactive = the rest.

test system: HOP-92 NSCLC; experiment: NCI-60 one-dose screen, 48 h (100 = growth as untreated, 0 = no growth, -100 = all killed); conditions: 10 µM unless noted

Row | SMILES | growth
1 | O=C1C(Cl)=C(NCCN2CCOCC2)C(=O)c2ncccc21 | 72.6%
2 | O=C(Nc1ccc(F)cc1)Nc1ccccc1CNc1nc(Nc2ccc(OCCN3CCCC3)cc2)ncc1Cl | 52.2%
3 | C[C@H]1[C@H](C)CC[C@]2(C(=O)O)CC[C@]3(C)C(=CC[C@@H]4[C@@]5(C)C[C@@H](Cc6cn([C@@H]7O[C@H](CO)[C@@H](O)[C@H](O)[C@H]7O)nn6)[C@H](O)C(C)(C)[C@@H]5CC[C@]43C)[C@H]12 | 95.6%
4 | COC(=O)c1ccc2c(c1)c1c(C)c3ccncc3c(C)c1n2C | 18.7%
5 | COc1cc(C(=O)c2c(-c3ccccc3)oc3c(OC)cccc23)cc(OC)c1O | 34.9%
6 | C=C1C(=O)O[C@H]2[C@H]1CC/C(CNC(=O)c1cc3ccccc3[nH]1)=C\CC[C@@]1(C)O[C@@H]21 | -51.1% (active)
7 | O=P(O)(O)OCC1OC(n2cnc3c(NCc4ccccc4)ncnc32)C(O)C1O (stereo not drawn) | 22.3%
8 | CCN(CC)CCCNCc1cc(-c2ccccc2)nc2cc(Cl)ccc12 | -20.9% (active)
9 | COc1cc2nc(Nc3cccc(F)c3)nc(Nc3cc(C)[nH]n3)c2cc1OC | -88.9% [20 µM] (active)
10 | CCC/C(=N\NC(N)=O)C(OC)OC | 68.4%
11 | O=C1c2cc3c(cc2-c2c1c1ccc(Cl)cc1c(=O)n2C[C@H](O)CO)OCO3 | -11% (active)
12 | CCSC1=CC(=O)c2ccccc2C1=O | -2.5% (active)
13 | COc1cc(-c2nc3occn3c2-c2ccnc(NCCCNS(=O)(=O)c3ccccc3)n2)ccc1F | 63.4%
